Results on 40 compounds are retold here after PubChem BioAssay (Tox21).

Each structure is given as a SMILES string. Results filed as inconclusive are left out. Where a call stands in place of a potency, no number is given. Values without a mark were called inactive. Active and inactive are the calls of the source. Calls follow the shape of the dose curve; as a rule, active = well fitted inhibition curve with a large enough effect in the signal ratio in the repeat runs (not every such curve was filed as active); inconclusive = weak or mixed curves; inactive = flat fitted curve, though single readings scatter; the % refers to the signal ratio.
Potency is read from the fitted curve at half-maximal effect.

The target of the test is Progesterone receptor (Homo sapiens) (UniProt P06401). The test is described as follows: qHTS assay to identify small molecule antagonists of the progesterone receptor (PR) signaling pathway (AID 1346795). The settings on record: PR-UAS-bla HEK293T, beta-lactamase FRET ratio, 16 h; series mostly up to 42.5 µM. The source says: National Center for Advancing Translational Sciences [NCATS]
Sequence of Progesterone receptor (Homo sapiens) (P06401 whole entry, looked up): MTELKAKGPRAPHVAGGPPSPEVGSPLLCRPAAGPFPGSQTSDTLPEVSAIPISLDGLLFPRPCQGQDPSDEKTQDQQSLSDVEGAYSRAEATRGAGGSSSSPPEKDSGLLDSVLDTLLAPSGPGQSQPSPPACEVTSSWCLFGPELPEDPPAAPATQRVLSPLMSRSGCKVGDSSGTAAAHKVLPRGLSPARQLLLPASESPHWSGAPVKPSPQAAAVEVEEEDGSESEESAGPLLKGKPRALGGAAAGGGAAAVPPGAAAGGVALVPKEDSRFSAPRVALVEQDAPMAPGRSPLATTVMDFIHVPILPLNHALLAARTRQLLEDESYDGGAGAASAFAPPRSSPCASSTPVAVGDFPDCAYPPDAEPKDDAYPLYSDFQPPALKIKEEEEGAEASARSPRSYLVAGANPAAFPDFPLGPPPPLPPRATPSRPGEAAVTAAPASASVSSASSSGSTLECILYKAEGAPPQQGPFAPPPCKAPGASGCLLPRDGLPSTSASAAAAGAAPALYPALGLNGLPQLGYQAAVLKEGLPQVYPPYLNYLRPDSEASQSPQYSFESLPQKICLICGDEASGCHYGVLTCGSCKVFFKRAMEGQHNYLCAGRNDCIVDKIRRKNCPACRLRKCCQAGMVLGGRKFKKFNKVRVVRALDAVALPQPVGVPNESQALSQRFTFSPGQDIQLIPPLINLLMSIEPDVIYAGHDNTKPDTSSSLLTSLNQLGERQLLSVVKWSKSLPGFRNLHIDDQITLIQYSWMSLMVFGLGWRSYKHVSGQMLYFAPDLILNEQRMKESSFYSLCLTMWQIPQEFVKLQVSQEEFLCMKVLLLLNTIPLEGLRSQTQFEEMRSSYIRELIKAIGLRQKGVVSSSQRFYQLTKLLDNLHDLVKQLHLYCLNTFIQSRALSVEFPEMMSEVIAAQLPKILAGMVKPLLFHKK
NIH Chemical Genomics Center [NCGC]
U.S. Environmental Protection Agency [EPA]
National Institutes of Environmental Health Sciences [NIEHS]
National Toxicology Program [NTP]
U.S. Food and Drug Administration [FDA]
Progesterone receptor (PR), a nuclear hormone receptor, plays an important role in development, metabolic homeostasis and reproduction. […] Endocrine disrupting chemicals (EDCs) and their interactions with steroid hormone receptors like PR causes disruption of normal endocrine function. To identify the compounds that inhibit PR signaling, a PR-UAS-bla GripTite cell line i.e. PR-UAS-bla HEK293T (Invitrogen, Carlsbad, CA, USA) containing a beta-lactamase reporter gene under the control of an Upstream Activator Sequence (UAS) was used to screen Tox21 10K compound library.
Tox21 Assay Protocol Summary:
PR-UAS-bla HEK293T cells were dispensed at 3,000 cells/4 uL of assay medium containing 2% charcoal stripped FBS per well into black wall/clear-bottom 1536-well plates using a Multidrop Combi (ThermoFisher Scientific, Waltham, MA) dispenser. After the assay plates were incubated at a 37C and 5% CO2 for 6 hr, 23 nL of compounds dissolved in DMSO, positive controls or DMSO only was transferred to the assay plate by a Pintool station (Kalypsys, San Diego, CA), followed by addition of 1 uL (1nM as final concentration) of Promegestone (R5020) in assay medium using a BioRAPTR FRD (Flying Reagent Dispenser, Aurora Discovery, San Diego, CA). The plates were incubated at 37C and 5% CO2 for 16 hr. Then 1 uL of LiveBLAzer B/G FRET substrate was added using a FRD. After the plates were incubated at room temperature for 2 hours, fluorescence intensity was measured by an Envision plate reader (PerkinElmer, Shelton, CT).
`NCCc1cnc[nH]1`: the Potency result was “inactive”.
With `Cc1cc2c(cc1S(N)(=O)=O)S(=O)(=O)CCC2`, the Potency entry was “inactive”.
In the case of `CCOc1ccc(C(=O)OCCN(CC)CC)cc1`, the Potency result was “inactive”.
For `O=C1CCCCCCCCCCCN1`, the Potency entry was “inactive”.
Same read-out and setting: as for `COC(=O)c1ccc(C)cc1C1=NC(C)(C(C)C)C(=O)N1` (stereo not given), the entry is “inactive”.
In the case of `CCc1cccc2c(CCO)c[nH]c12`, the Potency entry is “inactive”.
On the same count and under the same terms, the same measure for `CC(=O)CC(C)C`: “inactive”; for `OC[C@]1(O)OC[C@@H](O)[C@H](O)[C@@H]1O`: “inactive”.
On the same count and under the same terms, the same measure for `CCOC(=O)CCC(C)=O`: “inactive”; for `CCCCNC(=O)NCCCC`: “inactive”.
Same read-out and setting: the same measure for `COC(=O)CC(C)=O`: “inactive”; for `CCC(=O)OC(C)c1ccccc1` (stereo not given): “inactive”; for `CC(NC(CCc1ccccc1)C(=O)O)C(=O)N1C(=O)N(C)CC1C(=O)O` (stereo not given): “inactive”.
As for `COc1ccc2c(c1)c(CC(=O)OCC(=O)O)c(C)n2C(=O)c1ccc(Cl)cc1`, the Potency entry is “inactive”.
On the same count and under the same terms, the same measure for `Nc1nc2c(ncn2COC(CO)CO)c(=O)[nH]1`: “inactive”; for `Cn1cc(S(C)=O)c(=O)c2ccc(F)cc21` (stereo not given): “inactive”; for `CC/C=C\CC/C=C/C(OCC)OCC`: “inactive”.
For the compound `CN(C)CCCSc1ccccc1NC(=O)/C=C/c1ccccc1`, the Potency result is “inactive”.
On the same count and under the same terms, as for `N=c1nc(N2CCCCC2)cc(N)n1O`, the entry is “inactive”; as for `NC(=O)c1ccc(N)cc1`, “inactive”; as for `C=CCCCCCCCCC=O`, “inactive”.
For `CS(=O)(=O)O`, the Potency result was “inactive”.
With `CCO[Si](CCC1CCC2OC2C1)(OCC)OCC` (stereo not given), the Potency entry was “inactive”.
The same measure, in the same setting: the same measure for `CCOC(=O)c1ccc(C)cc1`: “inactive”; for `CC(C)(c1ccc(O)cc1)c1ccc(O)cc1`: 15.2 µM (active).
Same read-out and setting: the same measure for `O=S(O)CO`: “inactive”; for `OC(CCN1CCCCC1)(c1ccccc1)C1CC2C=CC1C2` (stereo not given): “inactive”.
Same read-out and setting: as for `COc1ccccc1OCC(O)CN1CCN(CC(=O)Nc2c(C)cccc2C)CC1` (stereo not given), the entry is “inactive”; as for `COC(=O)CCSCCC(=O)OC`, “inactive”; as for `c1cnc(N2CCN(Cc3ccc4c(c3)OCO4)CC2)nc1`, “inactive”.
In the case of `CCCCOCCOCCOCCCC`, the Potency entry is “inactive”.
On the same count and under the same terms, the same measure for `CCN1CCC[C@H]1CNC(=O)c1c(O)c(Cl)cc(Cl)c1OC`: “inactive”; for `O=C(CCCN1CCN(c2ccccn2)CC1)c1ccc(F)cc1`: “inactive”.
With `CCOC(C)(C)C`, the Potency result was “inactive”.
On the same count and under the same terms, as for `CN1CCC(=C2c3ccccc3CC(=O)c3sccc32)CC1`, the entry is “inactive”; as for `CC(C)(C)NCCNC(C)(C)C`, “inactive”.
Same read-out and setting: the same measure for `CC(C)OC(=O)c1ccccc1`: “inactive”.
On the same count and under the same terms, the same measure for `OCCOc1ccc(OCCO)cc1`: “inactive”; for `Nc1c2c(nc3ccccc13)CCCC2O` (stereo not given): “inactive”.
With `CCCCCCCCCCCCCC=O`, the activity change, negative = inhibition was 6.1% [at 8.39 µM].
